# Assay results as given in PubChem BioAssay.
# Calls of active or inactive are those of the source.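 Rule for the calls, unless noted: active = fluorescence slope after compound addition differing from the mean of all screened samples at 99.7% confidence, in either direction; inactive = the rest.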
# How the values were obtained:
# [1] = inhibitors of TNFa-induced NFkB p65 translocation, primary screen, imaging, HUVEC, MLSMR starter and 10KST1 sets (AID 438;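 active = inhibition above 20% together with a positive visual image hit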;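 note: compound added about 3h40 before a 20 min TNFalpha stimulation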;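 for inhibition: signal is the nuclear over cytoplasmic p65 intensity ratio per well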); conditions: HUVEC TNFa-induced p65 nuclear translocation; cell count: measured here: nuclei count (cytotoxicity indicator), at 2.08 µM; inhibition: at 2 µM, stronger effect = higher value, 0% TNFa-plus-vehicle, 100% no-TNFa wells
# [2] = inhibitors of mutant huntingtin aggregation, primary screen, imaging, exon1htt(103Q)mCFP cells, high-content imaging (AID 483;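 active = visual image review flags a hit and inhibition of aggregation exceeds 20%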;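 note: compound exposure lasted 3 days before fixation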;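 for nuclei count: percent of the per-plate median nuclei count of sample wells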); conditions: exon1htt(103Q)mCFP cell line, aggregate imaging, at 2 µM; inhibition of aggregation: stronger effect = higher value; nuclei count: measured here: cell count, toxicity
# [3] = inhibitors of E-selectin induction by TNFa, primary screen, imaging, HUVEC, immunofluorescence, MLSMR starter and 10KST1 sets (AID 487;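 active = visually confirmed hit in the image check and inhibition above 20%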;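 for inhibition: signal is fraction of cell area covered by stained E-selectin grains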;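 for nuclei count: 100% = median nuclei count of all wells on the same plate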); conditions: HUVEC TNFalpha-induced E-selectin immunofluorescence imaging, at 2 µM; inhibition: stronger effect = higher value; nuclei count: measured here: cell number, toxicity
# [4] = target: Voltage-gated potassium channel subunit beta-2 (Rattus norvegicus) (UniProt P62483); assay: KvBeta enzyme negative modulators, primary screen, biochemical, NADPH fluorescence (AID 622;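 active = fluorescence slope higher than the sample average by over 3 SD, cut at about -0.22 in these data, passing the limit was not always enough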;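 note: slope of raw intensity against log time taken from 70 to 1610 s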); conditions: recombinant KvBeta, 4-cyanobenzaldehyde reduction, at 10 µM, stronger effect = higher value
# [5] = target: Voltage-gated potassium channel subunit beta-2 (Rattus norvegicus) (UniProt P62483); assay: KvBeta positive modulators, primary screen, biochemical, NADPH fluorescence (AID 623;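 active = NADPH fluorescence slope more negative than the mean of all samples by about 3 SD, 99.7% confidence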;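 note: fluorescence intensity change per second fitted from 20 to 320 s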); conditions: Recombinant KvBeta, NADPH fluorescence decrease slope, 10 min; at 10 µM; stronger effect = lower value
# [6] = target: Alpha-2C adrenergic receptor (Homo sapiens) (UniProt P18825); assay: modulators of alpha2C/GIRK thallium flux, primary screen, cell-based, HEK293 alpha2C/GIRK1/2 (AID 624); conditions: thallium flux BTC fluorescence, at 10 µM, actives lie on both sides;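 note: slope of fluorescence ratio to pre-addition baseline per second over 15 to 24 s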
# [7] = inhibitors of Sendai virus-induced IRF3 signaling, primary screen, TLR/RLR signaling modifier project, cell-based, Sendai virus stimulus, luciferase, 10K MLSCN set (AID 602276;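 active = inhibition at or above 50% at 10 µM; inactive = inhibition below 50%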;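 note: firefly luciferase from ISG56 promoter only with Renilla not read in this screen; 0% = Sendai virus plus DMSO and 100% = medium plus DMSO without virus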); conditions: HEK293 RL24 IRF3 luciferase reporter, at 10 µM, stronger effect = higher value
# [8] = inhibitors of poly I:C-induced TLR3 signaling, primary screen, cell-based, poly I:C stimulus, luciferase, 10K MLSCN set (AID 602277;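 active = inhibition of the reporter signal at or above 50%; inactive = inhibition below 50%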); conditions: HEK293-TLR3 RL24 IRF3 luciferase reporter, at 10 µM, stronger effect = higher value
# Sequence of Voltage-gated potassium channel subunit beta-2 (Rattus norvegicus) (P62483 whole entry, looked up): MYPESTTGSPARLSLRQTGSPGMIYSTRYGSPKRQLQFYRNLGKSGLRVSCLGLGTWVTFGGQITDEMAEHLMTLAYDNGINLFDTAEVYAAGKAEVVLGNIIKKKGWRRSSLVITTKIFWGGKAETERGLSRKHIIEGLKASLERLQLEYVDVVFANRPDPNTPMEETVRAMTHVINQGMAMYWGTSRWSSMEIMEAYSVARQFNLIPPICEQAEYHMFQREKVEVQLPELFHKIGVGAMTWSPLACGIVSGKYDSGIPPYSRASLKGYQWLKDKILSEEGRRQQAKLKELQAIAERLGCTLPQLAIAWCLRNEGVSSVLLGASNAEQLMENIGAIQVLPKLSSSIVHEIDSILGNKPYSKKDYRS
# Sequence of Alpha-2C adrenergic receptor (Homo sapiens) (P18825 whole entry, looked up): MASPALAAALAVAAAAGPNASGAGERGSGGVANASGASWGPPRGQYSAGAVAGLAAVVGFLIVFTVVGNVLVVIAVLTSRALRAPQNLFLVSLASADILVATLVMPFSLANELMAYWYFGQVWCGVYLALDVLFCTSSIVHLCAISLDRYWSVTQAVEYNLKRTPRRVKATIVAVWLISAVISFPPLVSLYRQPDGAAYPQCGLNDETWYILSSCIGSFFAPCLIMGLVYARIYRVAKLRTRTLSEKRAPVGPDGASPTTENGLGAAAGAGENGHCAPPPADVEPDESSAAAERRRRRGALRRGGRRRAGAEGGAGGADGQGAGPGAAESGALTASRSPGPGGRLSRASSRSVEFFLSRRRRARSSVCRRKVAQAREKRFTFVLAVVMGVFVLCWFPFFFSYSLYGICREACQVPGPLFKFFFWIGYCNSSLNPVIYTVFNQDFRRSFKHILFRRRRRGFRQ
Compound,cell count [1],inhibition [1],inhibition of aggregation [2],nuclei count [2] [%],inhibition [3],nuclei count [3] [%],fluorescence slope [4],NADPH fluorescence slope [5],slope [6],inhibition [7],inhibition [8]
CC(=O)C(Sc1ncnc2c1nnn2-c1ccc(F)cc1)C(=O)N(C)C (stereo not drawn),464,-2.2% (inactive),2.3% (inactive),89.3,-51.7% (inactive),114,-0.492 (inactive),-1.7e-05 (inactive),0.00752 (inactive),-3.3% (inactive),-23.2% (inactive)
COc1ccc(-n2c(Cc3cccn3C)nnc2SCC(=O)Nc2ccccc2)cc1,527,-11.3% (inactive),6.5% (inactive),79.8,-20.6% (inactive),116,-0.55 (inactive),-2.9e-05 (inactive),0.00572 (inactive),15.3% (inactive),36.7% (inactive)
CCOc1ccc(-c2c(C#N)c(N)nc3c2c(=O)n(C)c(=O)n3C)cc1OC,702,-1.1% (inactive),7.8% (inactive),108,-7.5% (inactive),103,-0.486 (inactive),-5.7e-05 (inactive),0.00459 (inactive),14.3% (inactive),16.4% (inactive)
N#Cc1cc2c(nc1SCC(=O)Nc1sc3c(c1C#N)CCC3)CCCCC2,606,5.3% (inactive),-0.2% (inactive),103,32.4% (inactive),104,-0.323 (inactive),-4.1e-05 (inactive),0.00575 (inactive),1.89% (inactive),-0.19% (inactive)
COc1ccc(NC(=O)c2cc(C)on2)cc1OC,377,3.7% (inactive),-26.4% (inactive),111,22.1% (inactive),106,-0.624 (inactive),-3.2e-06 (inactive),0.00386 (inactive),6.93% (inactive),-8.62% (inactive)
C/C(N)=C(/C#N)C(=O)CSc1nnc(Nc2c(C)cccc2C)s1,354,13.1% (inactive),8.1% (inactive),70.3,-30.9% (inactive),119,-0.586 (inactive),-5.6e-05 (inactive),0.00543 (inactive),6.86% (inactive),2.86% (inactive)
CCN(CCO)C(=O)CC(c1ccccc1)c1cc(Br)ccc1O (stereo not drawn),357,15% (inactive),-0.8% (inactive),102,-31.9% (inactive),102,-0.331 (inactive),-6.1e-05 (inactive),0.00761 (inactive),13.1% (inactive),20.3% (inactive)
Cc1ccc2c(c1)nnn2C1CCN(C(=O)NC23CC4CC(CC(C4)C2)C3)CC1,471,-9.4% (inactive),11.5% (inactive),122,19.9% (inactive),98.1,-0.423 (inactive),-4e-05 (inactive),0.00535 (inactive),18.3% (inactive),22.5% (inactive)
CC(=O)NC(Cc1ccc(C)cc1)C(=O)NC1CCN(C(=O)c2cnccn2)CC1 (stereo not drawn),740,-1% (inactive),22.2% (inactive),130,-42% (inactive),117,-0.421 (inactive),-1.5e-05 (inactive),0.00511 (inactive),13.8% (inactive),9.87% (inactive)
CCOc1ccc(NC(=O)C2CC(=O)N(C(C)C)C2)cc1 (stereo not drawn),346,-0.5% (inactive),11.8% (inactive),91.8,-32.2% (inactive),96.8,-0.623 (inactive),4.4e-05 (inactive),0.00445 (inactive),11% (inactive),12.4% (inactive)
Fc1cccc(NCc2cn3ccccc3n2)c1,664,-8% (inactive),-73.5% (inactive),91.8,-64.2% (inactive),120,-0.209 (inactive),-1.6e-05 (inactive),0.00555 (inactive),-1.05% (inactive),-62.5% (inactive)
CNC(=O)CSc1nnc(-c2cc3c(C)nn(-c4ccccc4)c3s2)n1C,428,4.3% (inactive),2.8% (inactive),74.6,-35.6% (inactive),118,-0.405 (inactive),4.5e-05 (inactive),0.00659 (inactive),-6.24% (inactive),-6.6% (inactive)
Cc1c(Cl)cnc(NC(=O)COC(=O)C(NC(=O)c2ccco2)C(C)C)c1Cl (stereo not drawn),362,7.4% (inactive),-2.1% (inactive),80.5,-17.2% (inactive),112,-0.584 (inactive),-3.9e-05 (inactive),0.00552 (inactive),6.87% (inactive),5.64% (inactive)
CCOc1ccc(-n2cc(C(=O)N3CCN(C)CC3)c3cc(OC)c(OC)cc3c2=O)cc1,393,8.8% (inactive),0.2% (inactive),99.4,-54.1% (inactive),121,-0.524 (inactive),1.6e-05 (inactive),0.007 (inactive),-29.8% (inactive),-2.36% (inactive)
COC(=O)[C@H](C)NC(=O)Nc1cccc(C(F)(F)F)c1,483,-2.7% (inactive),29.8% (inactive),85.5,-98.7% (inactive),109,-0.537 (inactive),2.9e-05 (inactive),0.00446 (inactive),-11.9% (inactive),-5.94% (inactive)
COc1ccc(CCNC(=O)C2CCN(C(=O)N(C)C)CC2)cc1OC,618,0.9% (inactive),3.5% (inactive),44.3,-74.3% (inactive),106,-0.386 (inactive),-1.9e-05 (inactive),0.00486 (inactive),6.71% (inactive),-1.45% (inactive)
O=C(CSCCSCC(=O)c1ccco1)c1ccco1,594,-6.1% (inactive),-12% (inactive),84.7,-44.4% (inactive),138,-0.421 (inactive),-6.5e-05 (inactive),0.00644 (inactive),7.09% (inactive),7.22% (inactive)
Cc1ccc2cc(CCNC(=O)C(C)C)c(=O)[nH]c2c1C,640,1.9% (inactive),8.6% (inactive),57.4,-60.4% (inactive),125,-0.57 (inactive),-2.3e-05 (inactive),0.00565 (inactive),-6.46% (inactive),-5.17% (inactive)
O=S1(=O)CC(N2CCCCC2)C(N2CCCCC2)C1 (stereo not drawn),394,3.6% (inactive),0.2% (inactive),110,-31.5% (inactive),107,-0.587 (inactive),-1.5e-05 (inactive),0.00686 (inactive),15.3% (inactive),32.7% (inactive)
COC(=O)C(C)NC(=O)C12CC3CC(CC(C3)C1)C2 (stereo not drawn),512,-5.8% (inactive),13.2% (inactive),103,-31% (inactive),124,-0.321 (inactive),-2.1e-05 (inactive),0.0064 (inactive),-0.739% (inactive),23% (inactive)
COc1ccc(Cc2nc(-c3ccc(NC(=O)c4cccnc4)cc3)no2)cc1,609,9.6% (inactive),23.4% (inactive),121,-45.6% (inactive),96.3,-0.6 (inactive),-5e-05 (inactive),0.0059 (inactive),-8.06% (inactive),-67.3% (inactive)
Cc1cccc(CC(=O)Nc2c3c(nn2-c2cccc(Cl)c2)CS(=O)C3)c1 (stereo not drawn),394,1% (inactive),-17.3% (inactive),106,-27.9% (inactive),110,-0.57 (inactive),2.8e-05 (inactive),0.00504 (inactive),-10.3% (inactive),-33.4% (inactive)
CCOc1ccc(C2C(C#N)=C(N)Oc3cc(C)n(CCN(C)C)c(=O)c32)cc1OCC (stereo not drawn),587,-7.4% (inactive),1.7% (inactive),98.3,11.8% (inactive),93.1,-0.588 (inactive),-4.4e-05 (inactive),0.00685 (inactive),14.3% (inactive),38.2% (inactive)
CC(=O)N1CCN(C(C)=O)C1c1ccccc1,464,6% (inactive),-9.6% (inactive),106,-231% (inactive),133,-0.376 (inactive),5.2e-06 (inactive),0.00709 (inactive),-22% (inactive),-25.1% (inactive)
COc1cc(NC(=O)C(C)Oc2ccccc2)c(C(=O)O)cc1OC (stereo not drawn),622,-1.5% (inactive),-0.9% (inactive),108,-23.7% (inactive),101,-0.606 (inactive),-2.5e-05 (inactive),0.00509 (inactive),19% (inactive),19.4% (inactive)
Cc1c(NC(=O)c2noc3c2CCc2ccccc2-3)c(=O)n(-c2ccccc2)n1C,620,-3.4% (inactive),-4.3% (inactive),110,-79.6% (inactive),116,-0.474 (inactive),2.6e-05 (inactive),0.0062 (inactive),2.37% (inactive),-5.2% (inactive)
O=S(=O)(NC1CCCC1)c1ccc(S(=O)(=O)N2CCc3ccccc32)cc1,395,0% (inactive),8.6% (inactive),102,-13.9% (inactive),97.5,-0.589 (inactive),-1.9e-05 (inactive),0.00513 (inactive),5.42% (inactive),-11.7% (inactive)
COC(=O)c1sc(N)c(C(=O)OC)c1CSc1nc2sc3c(c2c(=O)n1C)CCC3,428,14.1% (inactive),-20% (inactive),104,2.9% (inactive),111,-0.524 (inactive),-6.8e-06 (inactive),0.00788 (inactive),-6.85% (inactive),15% (inactive)
